Measurements taken from PMC5540273 (PLoS ONE, 2017).

Assays:
Conditions in all cases: concentration: 1 μM,replicates: in singlicate; n = 1
SNARK = system: T1, SNARK
T1 construct: gene NUAK2

SNRK = system: SNRK
SRC = system: SRC
SRMS = system: SRMS
SRPK1 = system: SRPK1
SRPK2 = system: SRPK2
SRPK3 = system: SRPK3
STK16 = system: STK16
STK33 = system: STK33
STK35 = system: STK35
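Note: KINOMEscan kinase panel screen.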

SMILES | %Inh (SNARK) | %Inh (SNRK) | %Inh (SRC) | %Inh (SRMS) | %Inh (SRPK1) | %Inh (SRPK2) | %Inh (SRPK3) | %Inh (STK16) | %Inh (STK33) | %Inh (STK35)
N#Cc1cccc(C(=O)NC2CCN(c3ccnc(Nc4ccc(F)cc4)n3)C2)c1 (stereo not shown) [GSK1379708] | 0% | 0% | 5% | 0% | 40% | 0% | 0% | 12% | 0% | 0%
Cn1ccc2ncnc(Oc3ccc(NC(=O)Nc4cc(C(C)(C)C)on4)c(Cl)c3)c21 | 0% | 13% | 44% | 0% | 80% | 0% | 0% | 2% | 64% | 30%
Cn1ccc2ncnc(Oc3ccc(NC(=O)Nc4cncc(C(F)(F)F)c4)c(Cl)c3)c21 | 0% | 0% | 5% | 0% | 73% | 0% | 0% | 4% | 8% | 0%
O=C1NCCc2[nH]c(-c3ccncc3)cc21 | 87% | 12% | 6% | 0% | 0% | 0% | 4% | 33% |  | 68%
O=C(Nc1cccc(Oc2ccc3nccn3n2)c1)Nc1cccc(C(F)(F)F)c1 | 0% | 0% | 0% | 0% | 0% | 0% | 14% | 9% | 21% | 0%
C[C@@H]1CCN(C(=O)N2CCCC2)C[C@@H]1N(C)c1ncnc2[nH]ccc12 | 61% | 18% | 0% | 0% | 8% | 3% | 14% | 0% | 0% | 0%
CC(C)c1nc(-c2cccc(NS(=O)(=O)c3ccccc3)c2)c(-c2ccnc(Nc3ccc4c(c3)CN(C)CC4)n2)s1 [GSK1649598] | 35% | 1% | 100% | 99.5% | 49% | 0% | 0% | 28% | 94.8% | 63%
CCn1c(-c2nonc2N)nc2cncc(Br)c21 [SB-738004] | 31% | 0% | 0% | 0% | 0% | 36% | 0% | 27% | 13% | 0%
